Data from PubChem BioAssay AID686978 (National Center for Advancing Translational Sciences (NCATS), 2013).
About 64,000 (15%) of roughly 420,000 compounds were called active. Inconclusive results (about 27%) are left out. Calls come from the whole dose curve; as a rule, active = well fitted inhibition curve with a large enough effect; inconclusive = small, poorly fitted or top-dose-only effect; inactive = flat fitted curve, though single readings scatter. A selection follows. Where a call stands in place of a potency, no number is given.

Experiment: qHTS for Inhibitors of human tyrosyl-DNA phosphodiesterase 1 (TDP1): qHTS in cells in absence of CPT; note: nearly all actives have a fitted effect of over 55% in size
Conditions: DT40 Tdp1-/- hTDP1 cells, no CPT, ATP luminescence, 48 h; activity change, negative = growth inhibition: at 46.2 µM (top of the series)
How it was run: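 Growth kinetics read by CellTiter-Glo luminescence after ≥48 hr at 37 °C. Cells: DT40 Tdp1-/- stably carrying human TDP1, 400 per well, compound exposure in the absence of CPT (DMSO vehicle).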
Potency is the fitted concentration of half-maximal effect.

Compound	Potency
COc1ccc(S(=O)(=O)N2CCCCC2)cc1C(=O)NC1CCS(=O)(=O)C1 (centres undefined)	inactive
COc1ccccc1N1CCN(C(CNC(=O)C(=O)NCc2ccc(C)cc2)c2cccnc2)CC1 (centres undefined)	2.06 µM (active)
CC(=O)N(CN1C(=O)C2C3C=CC(C3)C2C1=O)c1cccc(Cl)c1 (centres undefined)	inactive
CC1(C)CC(=O)C(N=Nc2c(F)cccc2F)=C(O)C1	inactive
COc1cc(OC)c(NS(=O)(=O)c2cn(C)cn2)cc1Cl	inactive
Cc1cc(=O)oc2cc(OCC(=O)Nc3nnc(C4CC4)s3)ccc12	inactive
O=C(Nc1ccc2nc(SCC(=O)N3CCc4ccccc43)sc2c1)c1ccccc1F	inactive
Cc1cc(C(=O)N/N=C\C(Br)=C\c2ccccc2)c(C)o1	16.4 µM (active)
COC(=O)c1c(C)[nH]c(C(=O)NCCc2ccc(S(N)(=O)=O)cc2)c1C	inactive
CC1=C(C(=O)N(C)C)CC(CC(=O)NCCN2CCOCC2)C(=O)N1Cc1ccccc1 (centres undefined)	inactive
CCOc1ccc(S(=O)(=O)Nc2nccs2)cc1	inactive
CCOc1cccc(-n2nnnc2-c2ccc(OC)cc2)c1	2.91 µM (active)
COc1ccc(/C(O)=C2/C(=O)C(=O)N(c3nc(C)c(C)s3)C2c2ccco2)cc1 (centres undefined)	inactive
CCCCCCc1cc2cc(-c3nnc(-c4ccccc4)o3)c(=O)oc2cc1O	20.6 µM (active)
Cc1cc(N(C)C)cc(C)[n+]1[O-]	inactive
CC1CN(C(=O)CCC(=O)NC2CCN(Cc3ccccc3)CC2)c2ccccc2O1 (centres undefined)	inactive
Cc1ccc2[nH]c(=O)c(CC(=O)O)c(-c3ccccc3)c2c1	inactive
CCCCNC(=O)N(O)C1N(/N=C/c2ccccc2O)C(=S)SC1(C)C (centres undefined)	inactive
CCNc1c(NS(=O)(=O)c2ccc(C3CCCCC3)cc2)c(=O)oc2ccccc12	16.4 µM (active)
CN(C)S(=O)(=O)c1ccc(Oc2ccc(S(=O)(=O)N(C)C)cc2)cc1	18.4 µM (active)
COc1cccc(OC)c1C(=O)OCC(=O)/C(C#N)=C(\C)N	inactive
NNC(=O)c1ccc(COCC(F)(F)C(F)F)cc1	inactive

Compound	Potency
O=C(CCc1ccccc1)NCc1ccc2c(c1)CCN2C(=O)c1ccccc1	20.6 µM (active)
Cc1nn(-c2ccccc2)c2c1C(=O)NC(=O)C(C)(C)C2	inactive
CC(=O)c1cccc(NC(=O)CSc2nc3c(c(=O)[nH]2)CCC3)c1	inactive
CC(CCn1cccn1)NC(=O)CCc1nnc(CCc2ccccc2)o1 (centres undefined)	inactive
CC(=O)Nc1ccc(NC(=O)CSc2nnc3c4cc(Br)ccc4n(C)c3n2)cc1	inactive
NC(N)=N/N=C/c1ccc(Cl)c([N+](=O)[O-])c1	10.3 µM (active)
CCN(CC)c1ccc(/C=N/NC(=O)c2cnccn2)c(O)c1	4.11 µM (active)
CC(=O)Oc1ccc(N(C(C)=O)S(=O)(=O)c2ccc3ccccc3c2)cc1Br	inactive
C/C(=N/NC(=O)C1COc2ccccc2O1)c1ccco1 (centres undefined)	inactive
Cc1ccc(S(=O)(=O)N(C)C)cc1NC(=O)COC(=O)c1c(C)noc1C	inactive
C=CCNC(=O)CC12CC3CC(C1)CC(CC(=O)NCC=C)(C3)C2	inactive
Cn1c(=O)c2c(SCC(=O)NCC3CCCO3)nc(CC(C)(C)C)nc2n(C)c1=O (centres undefined)	inactive
O=C(Nc1ccc(Cl)cc1)c1cc2nc(C3CC3)cc(C(F)(F)F)n2n1	inactive
CC(C)OC(=O)c1ccc(NCc2cc(O)ccc2O)cc1Cl	2.59 µM (active)
Cc1cc(C(=O)N2CCC(C(=O)O)CC2)c(C(F)(F)F)o1	inactive
COc1cccc(C(c2c(O)cc(C)n(Cc3ccco3)c2=O)N2CCN(c3ccccc3)CC2)c1 (centres undefined)	inactive
COc1cc(OC)cc(C(=O)NCCCn2ccnc2)c1	inactive
C=CCc1ccccc1OCC(O)CN1CCN(CCO)CC1 (centres undefined)	inactive
CCCCCCCNc1ccc(/C=C/c2ccnc3ccccc23)cc1	10 µM (active)
C=CCNC(=O)c1ccc2c3n(nc2c1)-c1ccc(C)cc1CO3	18.4 µM (active)
CCOC(=O)C1=C(C)NC(C)=C(C(=O)OCC)C1c1ccccn1	inactive
COc1ccc(C/C(C)=N/NC(=O)c2cc(C)oc2C)cc1	inactive

Compound	Potency
CCOc1ccc(NC(=O)N(CCC(C)C)C(C)c2ccco2)cc1 (centres undefined)	20.6 µM (active)
CN(CC(=O)NCc1ccc2c(c1)OCO2)CC(=O)Nc1ccc(F)c(F)c1F	inactive
Cc1ccc(S(=O)(=O)NC2CCCCCC2)cc1	inactive
O=C(Nc1ccccc1C(=O)NCCCn1ccnc1)c1ccc(Cl)cc1Cl	inactive
Cc1ccc(C)n1-c1nnc(N2CCC(C(=O)NCc3ccc(F)cc3)CC2)s1	23.1 µM (active)
O=C(CSc1ncn[nH]1)NCc1ccc2c(c1)OCO2	inactive
c1ccc2c(c1)OCC(c1nn3cnnc3s1)O2 (centres undefined)	inactive
CCCC(=O)N1c2ccc(-c3csc(N)n3)cc2CC1C (centres undefined)	inactive
Cc1c(NC(=O)/C=C/C(=O)O)cccc1[N+](=O)[O-]	inactive
C=CCn1c(Cn2nnc3ccccc32)nnc1SCC(=O)N/N=C/c1cc(Br)cc(OC)c1O	inactive
Cc1cc(C)n(-c2cc(Oc3ccccc3)ncn2)n1	inactive
CCCn1nc(C(=O)N2CCCc3ccccc32)c2ccccc2c1=O	18.4 µM (active)
O=C(NCc1ccc2c(c1)OCO2)c1sccc1Br	inactive
COc1cccc(Oc2ccc(N)cc2)c1	inactive
CCOc1ccc(N(CC(=O)NCc2ccc(OC)cc2)S(=O)(=O)c2c(C)noc2C)cc1	inactive
CCOC(=O)C1CCN(C(c2cc3cc(C)cc(C)c3[nH]c2=O)c2nnnn2C2CCCCC2)CC1 (centres undefined)	inactive
CC1CCCCN1C(=O)CCS(=O)(=O)Cc1ccccc1 (centres undefined)	inactive
O=c1c2ccccc2nc2n1C(CSc1ccc(F)cc1)CN2 (centres undefined)	inactive
O=C(CCCCn1c(=O)[nH]c2ccccc2c1=O)NCc1ccc2c(c1)OCO2	inactive
O=C(CN1C2CCC1CC(NC(=O)C1CC1)C2)NCc1ccccc1 (centres undefined)	inactive
